Measurements published in the supplement of paper PMC10849652.
Of roughly 7,900 targets only a part is listed; those with a hit were picked by preference. About 0.6% of all pairs of compound and target were hits.

The targets below were run with C1COCCN1CCN2C3=CC=CC=C3N=C2NC(=O)C4=CC(=CC=C4)[N+](=O)[O-] [IRAK-1-4 Inhibitor I] (assay: log2 fold change, soluble protein after heating vs DMSO (PISA); higher = thermal stabilisation; K562 cells, 10 uM, 30 min; active = over 0.2 and 3.5 SD of the protein, either way, in both replicates (recomputed)).
Summary of the method: (§1)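 K562 cells (2×10^6 cells/mL) were treated with 10 μM compound for 30 min, and aliquots were heated for 3 min over 48°C-58°C. Pooled aliquots were extracted in PBS with 0.5% NP-40 at 4°C, and the supernatant after 21,000xg for 90 min was measured by TMTpro 16plex LC-MS/MS with channel sums equalised. Reported thermal stability, relative to control samples and from duplicates, is a log2 fold change.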

UniProt O00567, sequence (O00567 whole entry, looked up): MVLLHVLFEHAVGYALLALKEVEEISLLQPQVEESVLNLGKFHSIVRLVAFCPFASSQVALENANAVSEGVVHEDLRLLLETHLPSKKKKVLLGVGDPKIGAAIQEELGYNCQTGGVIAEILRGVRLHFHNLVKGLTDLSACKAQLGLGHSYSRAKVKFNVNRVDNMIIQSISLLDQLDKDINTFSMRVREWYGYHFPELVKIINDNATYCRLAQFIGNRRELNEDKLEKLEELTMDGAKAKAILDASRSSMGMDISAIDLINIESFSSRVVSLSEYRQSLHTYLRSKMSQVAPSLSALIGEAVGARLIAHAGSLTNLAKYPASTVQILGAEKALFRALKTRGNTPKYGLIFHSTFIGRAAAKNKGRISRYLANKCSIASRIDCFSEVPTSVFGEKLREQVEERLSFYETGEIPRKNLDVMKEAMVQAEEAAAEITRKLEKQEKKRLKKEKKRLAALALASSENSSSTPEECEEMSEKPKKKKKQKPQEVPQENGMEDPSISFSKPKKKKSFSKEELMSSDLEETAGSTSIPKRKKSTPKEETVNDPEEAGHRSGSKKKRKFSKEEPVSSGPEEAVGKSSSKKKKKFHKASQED
UniProt O15118, sequence (O15118 whole entry, looked up): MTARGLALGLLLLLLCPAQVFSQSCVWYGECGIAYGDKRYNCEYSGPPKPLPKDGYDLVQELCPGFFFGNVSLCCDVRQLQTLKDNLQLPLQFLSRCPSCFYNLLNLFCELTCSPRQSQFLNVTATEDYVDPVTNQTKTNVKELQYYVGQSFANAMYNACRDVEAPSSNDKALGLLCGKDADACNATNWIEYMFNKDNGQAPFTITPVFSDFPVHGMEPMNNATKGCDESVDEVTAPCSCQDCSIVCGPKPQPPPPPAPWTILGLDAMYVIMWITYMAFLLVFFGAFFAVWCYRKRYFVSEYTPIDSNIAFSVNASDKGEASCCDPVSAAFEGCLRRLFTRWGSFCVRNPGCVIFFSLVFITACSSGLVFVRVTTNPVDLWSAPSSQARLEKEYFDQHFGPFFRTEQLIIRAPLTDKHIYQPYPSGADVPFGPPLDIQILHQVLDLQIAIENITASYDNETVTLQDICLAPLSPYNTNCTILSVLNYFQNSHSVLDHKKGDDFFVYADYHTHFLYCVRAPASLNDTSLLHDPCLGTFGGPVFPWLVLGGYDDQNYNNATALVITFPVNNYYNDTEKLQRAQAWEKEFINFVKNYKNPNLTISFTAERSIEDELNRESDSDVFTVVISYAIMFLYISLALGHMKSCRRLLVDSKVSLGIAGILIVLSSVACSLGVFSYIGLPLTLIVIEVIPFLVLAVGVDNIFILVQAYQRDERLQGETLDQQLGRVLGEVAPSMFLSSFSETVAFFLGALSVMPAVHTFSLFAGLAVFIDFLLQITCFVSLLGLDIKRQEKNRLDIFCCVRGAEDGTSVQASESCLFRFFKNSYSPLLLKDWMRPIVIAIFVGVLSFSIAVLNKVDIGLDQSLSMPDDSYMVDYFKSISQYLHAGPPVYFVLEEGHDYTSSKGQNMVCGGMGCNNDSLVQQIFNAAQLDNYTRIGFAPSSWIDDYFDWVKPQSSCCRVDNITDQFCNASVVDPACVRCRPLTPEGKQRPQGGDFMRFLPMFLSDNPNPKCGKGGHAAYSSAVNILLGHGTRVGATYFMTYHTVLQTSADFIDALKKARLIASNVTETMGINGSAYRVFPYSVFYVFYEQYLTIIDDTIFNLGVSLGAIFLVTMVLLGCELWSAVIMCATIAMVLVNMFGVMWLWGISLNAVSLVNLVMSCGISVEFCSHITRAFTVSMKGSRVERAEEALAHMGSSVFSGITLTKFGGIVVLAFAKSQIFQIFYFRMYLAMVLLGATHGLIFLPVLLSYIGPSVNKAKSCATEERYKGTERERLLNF
UniProt Q92621, sequence (Q92621 whole entry, looked up): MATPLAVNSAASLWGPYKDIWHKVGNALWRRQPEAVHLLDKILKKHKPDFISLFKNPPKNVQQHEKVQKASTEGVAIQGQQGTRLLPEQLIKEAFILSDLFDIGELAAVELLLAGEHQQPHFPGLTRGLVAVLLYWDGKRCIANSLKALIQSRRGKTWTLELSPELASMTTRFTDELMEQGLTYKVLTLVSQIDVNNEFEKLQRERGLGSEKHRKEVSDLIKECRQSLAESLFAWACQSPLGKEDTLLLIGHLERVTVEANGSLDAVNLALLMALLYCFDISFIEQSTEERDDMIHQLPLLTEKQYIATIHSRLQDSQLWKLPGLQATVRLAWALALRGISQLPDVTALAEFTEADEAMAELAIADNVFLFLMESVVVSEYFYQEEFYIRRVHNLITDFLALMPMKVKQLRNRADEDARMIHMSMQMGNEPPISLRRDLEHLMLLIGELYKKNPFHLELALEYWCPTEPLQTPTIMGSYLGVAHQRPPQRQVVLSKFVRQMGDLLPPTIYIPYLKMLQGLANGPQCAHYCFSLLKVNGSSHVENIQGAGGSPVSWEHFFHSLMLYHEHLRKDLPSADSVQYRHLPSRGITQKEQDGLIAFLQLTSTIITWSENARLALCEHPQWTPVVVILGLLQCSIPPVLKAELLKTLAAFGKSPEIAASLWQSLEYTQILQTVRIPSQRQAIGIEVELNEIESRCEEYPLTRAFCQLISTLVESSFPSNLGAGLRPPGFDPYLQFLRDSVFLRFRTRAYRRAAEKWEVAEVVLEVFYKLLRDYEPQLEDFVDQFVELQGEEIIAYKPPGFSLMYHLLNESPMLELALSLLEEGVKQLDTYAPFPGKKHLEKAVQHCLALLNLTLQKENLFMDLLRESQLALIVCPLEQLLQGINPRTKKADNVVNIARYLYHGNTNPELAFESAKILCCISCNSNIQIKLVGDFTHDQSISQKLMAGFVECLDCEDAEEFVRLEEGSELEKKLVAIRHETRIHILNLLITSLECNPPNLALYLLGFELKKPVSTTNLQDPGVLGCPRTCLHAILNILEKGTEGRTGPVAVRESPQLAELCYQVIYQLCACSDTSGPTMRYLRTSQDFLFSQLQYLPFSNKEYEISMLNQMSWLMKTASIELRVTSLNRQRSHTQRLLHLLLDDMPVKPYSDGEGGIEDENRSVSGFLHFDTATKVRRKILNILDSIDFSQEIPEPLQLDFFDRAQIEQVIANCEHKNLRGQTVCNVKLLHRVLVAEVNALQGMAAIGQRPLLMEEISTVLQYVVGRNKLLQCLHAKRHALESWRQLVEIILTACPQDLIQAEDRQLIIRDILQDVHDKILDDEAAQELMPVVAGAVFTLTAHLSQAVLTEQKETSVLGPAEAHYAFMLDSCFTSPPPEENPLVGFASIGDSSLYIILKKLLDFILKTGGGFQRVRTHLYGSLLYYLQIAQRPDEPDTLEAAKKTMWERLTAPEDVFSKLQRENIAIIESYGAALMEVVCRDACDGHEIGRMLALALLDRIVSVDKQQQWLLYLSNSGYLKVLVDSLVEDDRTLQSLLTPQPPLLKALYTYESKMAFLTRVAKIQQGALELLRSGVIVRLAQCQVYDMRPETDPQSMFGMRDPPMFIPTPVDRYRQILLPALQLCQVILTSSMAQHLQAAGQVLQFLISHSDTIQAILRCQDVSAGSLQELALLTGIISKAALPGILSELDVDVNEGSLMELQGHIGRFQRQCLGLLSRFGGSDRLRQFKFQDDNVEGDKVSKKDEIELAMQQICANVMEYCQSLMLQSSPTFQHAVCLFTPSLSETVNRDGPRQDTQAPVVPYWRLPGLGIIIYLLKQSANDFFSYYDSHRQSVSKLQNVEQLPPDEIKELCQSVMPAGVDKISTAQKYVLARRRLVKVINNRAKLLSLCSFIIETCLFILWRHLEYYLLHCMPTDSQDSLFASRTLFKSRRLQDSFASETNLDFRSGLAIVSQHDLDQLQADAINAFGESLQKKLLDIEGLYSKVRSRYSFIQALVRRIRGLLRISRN
UniProt Q9BV86, sequence (Q9BV86 whole entry, looked up): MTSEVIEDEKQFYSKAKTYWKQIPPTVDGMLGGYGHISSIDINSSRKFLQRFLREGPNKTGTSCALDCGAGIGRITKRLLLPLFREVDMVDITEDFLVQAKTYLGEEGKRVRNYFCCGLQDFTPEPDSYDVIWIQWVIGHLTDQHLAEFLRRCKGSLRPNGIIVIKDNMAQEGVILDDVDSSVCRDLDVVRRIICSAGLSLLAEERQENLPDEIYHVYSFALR
UniProt Q9BPX3, sequence (Q9BPX3 whole entry, looked up): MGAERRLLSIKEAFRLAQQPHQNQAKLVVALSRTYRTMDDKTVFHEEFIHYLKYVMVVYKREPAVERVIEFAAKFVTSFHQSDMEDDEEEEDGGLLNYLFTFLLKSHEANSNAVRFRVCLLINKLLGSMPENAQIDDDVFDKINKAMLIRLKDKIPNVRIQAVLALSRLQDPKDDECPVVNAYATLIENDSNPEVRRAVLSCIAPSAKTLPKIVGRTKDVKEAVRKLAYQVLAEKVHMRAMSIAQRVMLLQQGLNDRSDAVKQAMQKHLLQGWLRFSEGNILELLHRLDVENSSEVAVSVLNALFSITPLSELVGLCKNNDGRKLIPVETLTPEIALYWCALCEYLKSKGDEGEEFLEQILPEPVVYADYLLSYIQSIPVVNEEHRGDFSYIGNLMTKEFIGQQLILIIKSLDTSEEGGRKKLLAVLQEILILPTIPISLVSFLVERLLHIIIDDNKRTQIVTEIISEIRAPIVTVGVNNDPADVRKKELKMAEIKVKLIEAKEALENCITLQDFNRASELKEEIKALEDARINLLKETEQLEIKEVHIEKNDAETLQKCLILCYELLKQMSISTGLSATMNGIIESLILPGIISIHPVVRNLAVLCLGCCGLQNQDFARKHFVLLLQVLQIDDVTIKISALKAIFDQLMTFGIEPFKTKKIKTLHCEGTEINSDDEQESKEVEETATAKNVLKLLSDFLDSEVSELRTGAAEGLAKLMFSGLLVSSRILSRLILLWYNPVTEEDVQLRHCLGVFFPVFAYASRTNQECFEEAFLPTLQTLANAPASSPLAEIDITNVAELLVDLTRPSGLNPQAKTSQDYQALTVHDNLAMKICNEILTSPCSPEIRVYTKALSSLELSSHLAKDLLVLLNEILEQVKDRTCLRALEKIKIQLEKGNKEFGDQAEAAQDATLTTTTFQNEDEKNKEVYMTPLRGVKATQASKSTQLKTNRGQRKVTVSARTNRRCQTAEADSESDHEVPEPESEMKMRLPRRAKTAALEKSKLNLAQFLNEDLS

| Target | log2 fold change |
| --- | --- |
| NDUFA6 (UniProt P56556) | -0.004 (inactive) |
| MORF4L2 (UniProt Q15014) | -0.116 (inactive) |
| NOL7 (UniProt Q9UMY1) | -0.139 (inactive) |
| NELFA (UniProt Q9H3P2) | -0.065 (inactive) |
| NHLRC2 (UniProt Q8NBF2) | 0.039 (inactive) |
| MRPS25 (UniProt P82663) | -0.059 (inactive) |
| MINK1 (UniProt Q8N4C8) | -0.018 (inactive) |
| OSBPL8 (UniProt Q9BZF1) | -0.148 (inactive) |
| NDUFA9 (UniProt Q16795) | 0.003 (inactive) |
| NTMT1 (UniProt Q9BV86) | 0 (inactive) |
| NFATC3 (UniProt Q12968) | -0.116 (inactive) |
| NAA11 (UniProt Q9BSU3) | 0.035 (inactive) |
| NUDT1 (UniProt P36639) | 0.025 (inactive) |
| MRPS18B (UniProt Q9Y676) | -0.026 (inactive) |
| NOP56 (UniProt O00567) | -0.03 (inactive) |
| MRPS15 (UniProt P82914) | -0.062 (inactive) |
| MXRA7 (UniProt P84157) | 0.098 (inactive) |
| NPC1 (UniProt O15118) | 0.014 (inactive) |
| NUCKS1 (UniProt Q9H1E3) | 0.094 (inactive) |
| NCAPG (UniProt Q9BPX3) | -0.092 (inactive) |

| Target | log2 fold change |
| --- | --- |
| NDUFB7 (UniProt P17568) | 0.012 (inactive) |
| NACC1 (UniProt Q96RE7) | -0.026 (inactive) |
| NDUFS8 (UniProt O00217) | 0.087 (inactive) |
| NCL (UniProt P19338) | -0.144 (inactive) |
| NOB1 (UniProt Q9ULX3) | -0.062 (inactive) |
| NDUFA12 (UniProt Q9UI09) | 0.05 (inactive) |
| NBN (UniProt O60934) | -0.009 (inactive) |
| NIBAN1 (UniProt Q9BZQ8) | -0.125 (inactive) |
| OXSR1 (UniProt O95747) | 0.014 (inactive) |
| NFYC (UniProt Q13952) | -0.023 (inactive) |
| NAPG (UniProt Q99747) | -0.071 (inactive) |
| NUP210 (UniProt Q8TEM1) | 0.005 (inactive) |
| MRPS24 (UniProt Q96EL2) | -0.048 (inactive) |
| NMT1 (UniProt P30419) | 0.023 (inactive) |
| NUP205 (UniProt Q92621) | -0.035 (inactive) |
| MRPL46 (UniProt Q9H2W6) | -0.069 (inactive) |
| MON1B (UniProt Q7L1V2) | 0.047 (inactive) |
| NFX1 (UniProt Q12986) | -0.028 (inactive) |
| MRPS16 (UniProt Q9Y3D3) | -0.082 (inactive) |

Each target was assayed with C=CC(=O)N1CCC[C@@H](n2nc(-c3ccc(Oc4ccccc4)cc3)c3c(N)ncnc32)C1 [ibrutinib] in the same assay as above.
Summary of the method: as §1

| Target | log2 fold change |
| --- | --- |
| NDUFA6 (UniProt P56556) | -0.031 (inactive) |
| MORF4L2 (UniProt Q15014) | 0.04 (inactive) |
| NOL7 (UniProt Q9UMY1) | 0.036 (inactive) |
| NELFA (UniProt Q9H3P2) | 0 (inactive) |
| NHLRC2 (UniProt Q8NBF2) | 0.07 (inactive) |
| MRPS25 (UniProt P82663) | 0.12 (inactive) |
| MINK1 (UniProt Q8N4C8) | 0.038 (inactive) |
| OSBPL8 (UniProt Q9BZF1) | -0.042 (inactive) |
| NDUFA9 (UniProt Q16795) | -0.036 (inactive) |
| NTMT1 (UniProt Q9BV86) | 0.011 (inactive) |
| NFATC3 (UniProt Q12968) | 0.01 (inactive) |
| NAA11 (UniProt Q9BSU3) | 0.049 (inactive) |
| NUDT1 (UniProt P36639) | 0.943 (active) |
| MRPS18B (UniProt Q9Y676) | 0.103 (inactive) |
| NOP56 (UniProt O00567) | 0.025 (inactive) |
| MRPS15 (UniProt P82914) | -0.022 (inactive) |
| MXRA7 (UniProt P84157) | 0.048 (inactive) |
| NPC1 (UniProt O15118) | 0.03 (inactive) |
| NUCKS1 (UniProt Q9H1E3) | -0.018 (inactive) |
| NCAPG (UniProt Q9BPX3) | -0.033 (inactive) |

| Target | log2 fold change |
| --- | --- |
| NDUFB7 (UniProt P17568) | 0.008 (inactive) |
| NACC1 (UniProt Q96RE7) | -0.048 (inactive) |
| NDUFS8 (UniProt O00217) | 0.034 (inactive) |
| NCL (UniProt P19338) | 0.034 (inactive) |
| NOB1 (UniProt Q9ULX3) | -0.025 (inactive) |
| NDUFA12 (UniProt Q9UI09) | -0.078 (inactive) |
| NBN (UniProt O60934) | -0.008 (inactive) |
| NIBAN1 (UniProt Q9BZQ8) | 0 (inactive) |
| OXSR1 (UniProt O95747) | -0.022 (inactive) |
| NFYC (UniProt Q13952) | -0.042 (inactive) |
| NAPG (UniProt Q99747) | -0.014 (inactive) |
| NUP210 (UniProt Q8TEM1) | -0.025 (inactive) |
| MRPS24 (UniProt Q96EL2) | 0.009 (inactive) |
| NMT1 (UniProt P30419) | 0.028 (inactive) |
| NUP205 (UniProt Q92621) | -0.038 (inactive) |
| MRPL46 (UniProt Q9H2W6) | -0.012 (inactive) |
| MON1B (UniProt Q7L1V2) | 0.037 (inactive) |
| NFX1 (UniProt Q12986) | 0.083 (inactive) |
| MRPS16 (UniProt Q9Y3D3) | 0.02 (inactive) |
